Results taken from PMC5540273 (PLoS ONE, 2017).
Like-named read-outs stand apart in the source and are kept apart here.

Columns and labels:
AAK1 = conditions: n = 1
ABL1-nonphosphorylated = conditions: concentration: 1 μM,replicates: in singlicate; n = 1
ABL1-phosphorylated = conditions: concentration: 1 μM,replicates: in singlicate; n = 1
ABL2 = conditions: concentration: 1 μM,replicates: in singlicate; n = 1
ACVR1B = conditions: concentration: 1 μM,replicates: in singlicate; n = 1
ACVR1 = conditions: concentration: 1 μM,replicates: in singlicate; n = 1
ACVR2A = conditions: concentration: 1 μM,replicates: in singlicate; n = 1
ACVR2B = conditions: concentration: 1 μM,replicates: in singlicate; n = 1
ACVRL1 = conditions: concentration: 1 μM,replicates: in singlicate; n = 1
ADCK3 = system: T1, ADCK3; conditions: concentration: 1 μM,replicates: in singlicate; n = 1
T1 construct: gene CABC1

[1] = concentration: 1 μM,replicates: in singlicate
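Also: KINOMEscan kinase panel screen.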

Row | Compound | %Inh (AAK1; [1]) [%] | %Inh (ABL1-nonphosphorylated) [%] | %Inh (ABL1-phosphorylated) [%] | %Inh (ABL2) [%] | %Inh (ACVR1B) [%] | %Inh (ACVR1) [%] | %Inh (ACVR2A) [%] | %Inh (ACVR2B) [%] | %Inh (ACVRL1) [%] | %Inh (ADCK3) [%] | %Inh (AAK1; 1 µM) [%]
1 | CC(=O)c1c(-c2ccncc2)[nH]c(-c2ccncc2)c1C [GW493036] | 14 | 0 | 0 | 7 | 0 | 7 | 0 | 17 | 0 | 4 | 
2 | O=C(NOCC1CC1)c1cc(Br)c(F)c(F)c1Nc1ccc(I)cc1Cl | 0 | 52 | 0 | 0 | 0 | 0 | 2 | 0 | 0 | 7 | 
3 | CCOC(=O)N1CCC(n2cnc(-c3ccc(F)cc3)c2-c2ccnc(N)n2)CC1 [SB-219952] | 0 | 60 | 2 | 0 | 33 | 28 | 0 | 0 | 10 | 15 | 
4 | COc1cc(Nc2nccc(N3CCC(NC(=O)c4cccc(C#N)c4)C3)n2)cc(OC)c1OC (stereo not shown) [GSK1379751] | 75 | 0 | 0 | 3 | 0 | 98.8 | 0 | 0 | 0 | 4 | 
5 | Cc1ccc(Nc2ccnc(Nc3ccc4c(c3)CS(=O)(=O)C4)n2)cc1O.Cl [GW579362] | 80 | 99.3 | 99.8 | 99.3 | 84 | 99.5 | 72 | 95.6 | 85 | 8 | 
6 | CN1CCN(CCNc2nc3cc(Oc4ccc(NC(=O)Nc5cc(C(F)(F)F)ccc5F)cc4)ccc3[nH]2)CC1.Cl.Cl [GW768504] | 0 | 51 | 23 | 0 | 0 | 0 | 0 | 0 | 0 | 0 | 
7 | CC(=O)Nc1ccc(-c2cc3ncnc(SCC(=O)O)c3s2)cc1 | 44 | 15 | 3 | 8 | 2 | 0 | 4 | 30 | 27 | 0 | 
8 | Cl.Nc1n[nH]c2cc(-c3ccccn3)ccc12 [GSK2189892] | 17 | 0 | 0 | 0 | 0 | 10 | 0 | 6 | 0 | 11 | 
9 | CCn1c(-c2nonc2N)nc2cncc(CNC3CCNCC3)c21.Cl [SB-747651] | 39 | 5 | 5 | 13 | 0 | 8 | 0 | 0 | 0 | 1 | 
10 | Cn1ccc2ncnc(Oc3ccc(NC(=O)Nc4cccc(C(F)(F)F)c4)c(Cl)c3)c21 | 0 | 88 | 19 | 21 | 1 | 0 | 0 | 47 | 0 | 5 | 
11 | COC(=O)c1cccc(NC(=O)NC2CCN(c3ccnc(NCc4ccc(F)cc4)n3)CC2)c1 [GSK1379860] | 0 | 0 | 0 | 14 | 0 | 0 | 0 | 23 | 0 | 5 | 
12 | O=c1[nH]cc(-c2ccc(O)cc2)c2sc(-c3ccncc3)cc12 [GSK1033723] | 26 | 0 | 0 | 0 | 0 | 0 | 0 | 0 | 0 | 34 | 
13 | Cn1cc(-c2cccc3c(N)c(C(N)=O)nnc23)cn1 | 36 | 24 | 0 | 9 | 28 | 63 | 27 | 29 | 3 | 15 | 
14 | O=C(NCC1CC1)c1ccc(-c2cc(C(=O)NC3CC3)ccc2F)cc1 [GW810445] | 0 | 0 | 10 | 3 | 0 | 0 | 0 | 6 | 0 | 0 | 
15 | Cc1nnc(-c2ccc3occ(-c4ccc(S(C)=O)cc4)c3n2)o1 (stereo not shown) | 0 | 43 | 30 | 16 | 0 | 0 | 0 | 0 | 0 | 2 | 
16 | NC(=O)Nc1sc(-c2ccc(F)cc2)cc1C(N)=O [GW789449] | 60 | 49 | 0 | 3 | 5 | 0 | 31 | 28 | 0 | 5 | 
17 | CC(C)c1nc(-c2cccc(NS(=O)(=O)c3ccccc3)c2)c(-c2ccnc(Nc3ccc4c(c3)CN(C)CC4)n2)s1 [GSK1649598] | 25 | 99.8 | 97.3 | 98.7 | 93.5 | 99 | 24 | 94.5 | 80 | 100 | 

Row | Compound | %Inh (AAK1; [1]) [%] | %Inh (ABL1-nonphosphorylated) [%] | %Inh (ABL1-phosphorylated) [%] | %Inh (ABL2) [%] | %Inh (ACVR1B) [%] | %Inh (ACVR1) [%] | %Inh (ACVR2A) [%] | %Inh (ACVR2B) [%] | %Inh (ACVRL1) [%] | %Inh (ADCK3) [%] | %Inh (AAK1; 1 µM) [%]
18 | Cn1ccc2ncnc(Oc3ccc(NC(=O)Nc4ccnc(C(F)(F)F)c4)c(Cl)c3)c21 | 18 | 68 | 10 | 5 | 0 | 11 | 4 | 13 | 63 | 0 | 
19 | O=C(Nc1n[nH]c2cc(-c3ccco3)ccc12)C1CC1 [SB-737447] | 100 | 37 | 28 | 0 | 5 | 0 | 9 | 0 | 0 | 8 | 
20 | COC(=O)c1cccc(NC(=O)NC2CCN(c3ccnc(Nc4cc(OC)c(OC)c(OC)c4)n3)C2)c1 (stereo not shown) [GSK1379767] | 68 | 0 | 0 | 1 | 0 | 33 | 35 | 6 | 0 | 21 | 
21 | O=C(Nc1ccccc1)c1cccc(Oc2ccc3nccn3n2)c1 | 1 | 12 | 0 | 3 | 5 | 6 | 0 | 5 | 2 | 19 | 
22 | FC(F)(F)c1cc(Br)cc(Nc2nccc(-c3cnn4ncccc34)n2)c1 [GW810578] | 32 | 0 | 0 | 0 | 6 | 15 | 13 | 2 | 25 | 10 | 
23 | Cl.Cl.NC[C@H](CC1CCCCC1)NC(=O)c1ccc(-c2ccnc3[nH]ccc23)s1 [GSK1581428] |  | 0 | 0 | 8 | 0 | 5 | 61 | 0 | 0 | 13 | 75
24 | CN(c1ccccc1CNc1nc(Nc2ccc3c(c2)CC(=O)N3)ncc1C(F)(F)F)S(C)(=O)=O | 10 | 25 | 7 | 5 | 28 | 0 | 0 | 0 | 0 | 0 | 
25 | CCN1CCN(CCCC(=O)Nc2n[nH]c3nc(-c4ccc(O)cc4)c(Br)cc23)CC1 [SB-731579] | 0 | 64 | 31 | 100 | 0 | 78 | 0 | 2 | 63 | 0 | 
26 | CS(=O)(=O)c1cccc(CNc2nc(Nc3ccc4c(c3)[C@@H]3C[C@@H]4CNC3=O)ncc2C(F)(F)F)c1 | 92.6 | 97.9 | 93.2 | 66 | 0 | 0 | 0 | 0 | 0 | 0 | 
27 | Cn1ccc2ncnc(Oc3ccc(NC(=O)Nc4cnn(C(C)(C)C)c4)c(Cl)c3)c21 | 3 | 87 | 39 | 11 | 2 | 0 | 0 | 0 | 17 | 0 | 
28 | OCCn1cc(-c2cnc3nnn(Cc4ccc5ncccc5c4)c3n2)cn1 | 0 | 32 | 0 | 0 | 51 | 0 | 0 | 0 | 0 | 0 | 
29 | Cc1ccc(C(=O)Nc2ccc(Oc3ccc4nc(NC(=O)C5CC5)cn4c3)c(F)c2)c(=O)n1-c1ccccc1 | 0 | 100 | 98.3 | 83 | 0 | 0 | 0 | 16 | 0 | 13 | 
30 | Cc1ccn2nc(-c3ccc(F)cc3)c(-c3ccncc3)c2c1.Cl [GW457859] | 0 | 0 | 0 | 0 | 0 | 9 | 0 | 32 | 0 | 17 | 
31 | Cn1ccc2ncnc(Oc3ccc(NC(=O)Nc4cc(C(C)(C)C)on4)c(Cl)c3)c21 | 18 | 94.8 | 51 | 46 | 15 | 0 | 12 | 12 | 0 | 0 | 
32 | C[C@@H]1CCN(C(=O)N2CCCC2)C[C@@H]1N(C)c1ncnc2[nH]ccc12 | 31 | 51 | 9 | 0 | 1 | 0 | 3 | 0 | 0 | 7 | 
33 | CCNCC(Cc1ccccc1)NC(=O)c1cc(Br)c(-c2ccnc3[nH]ccc23)s1.Cl.Cl (stereo not shown) [GSK1383280] | 39 | 15 | 14 | 19 | 0 | 0 | 0 | 2 | 0 | 12 | 
34 | Cc1n[nH]c2cc(Nc3ccnc(Nc4cccc(CN5CCOCC5)c4)n3)ccc12 [GW682569] | 71 | 22 | 26 | 23 | 36 | 85 | 0 | 39 | 17 | 19 | 
